Source: PubChem BioAssay AID1259312 (Keith Lab, Institute of Cancer Science, University of …, 2017)
About 200 (4.4%) of roughly 4,500 compounds were called active. Many of the other results were omitted from the sample, so actives are more common in it than they were. Values without a mark were called inactive.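 How the source made its calls: active means cell survival measured by absorbance rises more than 2.5-fold over infected cells without compound; inactive means the rest.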

Assay: survival after telomere uncapping, modulators, primary screen, cell-based (AID 1259312);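 further: virus expresses mutant telomerase RNA that uncaps telomeres and kills cells; compound added 2 days after infection so exposure lasts 3 days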
Details: HCT116 + Ad-hTR-mut, MTT, 5 d; at 10 µM, stronger effect = higher value

SMILES	fold change
COc1ccc(OC)c(NS(=O)(=O)c2ccc(Cl)cc2)c1	1.33
O=C(Nc1ccc(F)cc1)Nc1nncs1	-1.15
Cc1ccc(C2C(C#N)=C(N)OC3=C2C(=O)CCC3)o1 (centres undefined)	-2.21
CCCc1ccn(CCSCC)c1-c1cccs1	-2.47
O=[N+]([O-])c1ccc(Nc2ccc3c(c2)OCCO3)nc1	-1.85
CCOC(=O)C1CCN(C(=O)C(=O)N2CCC(C(=O)OCC)CC2)CC1	-1.3
Cc1ccc2c(c1)C(O)(CC(=O)c1ccc3c(c1)OCO3)C(=O)N2 (centres undefined)	-1.44
N#Cc1c(C(F)(F)F)cc(-c2cccs2)oc1=S	-2.59
O=C(O)CCCn1c(=O)n(CCCC(=O)O)c2ccccc21	3.81 (active)
C(=Nc1ccc2[nH]ncc2c1)c1ccc2c(c1)OCO2	-2.04
O=C(O)C1CCCN1S(=O)(=O)c1cc(Cl)ccc1Cl (centres undefined)	-1.09
c1ccc2c(c1)c1ccccc1c1nc3c4ccccc4c4ccccc4c3nc21	4.67 (active)
O=C(O)CN(CP(=O)(O)O)CP(=O)(O)O	-4.38
CC(=O)/C(=C1/OC(=O)c2ccccc21)c1ccc(C(C)=O)cc1	5.97 (active)
CC(C)CCCC(C)C1CCC2C3CC=C4CC(O)CCC4(C)C3CCC12C (centres undefined)	1.54
O=C1CC(c2ccccc2)CC2=C1C(c1ccc(-c3ccccc3)cc1)Nc1ccccc1N2 (centres undefined)	1.1
O=c1c2ccccc2c2nc3c(c(-c4ccccc4)c12)c(=O)c1ccccc13	-1.07
S=c1n(CN2CCOCC2)nnn1-c1ccccc1	4.24 (active)
N#CC1=C(N)OC2=C(C(=O)CCC2)C12C(=O)Nc1cc(Br)ccc12 (centres undefined)	1.66
O=S1(=O)N=C(N2CCCc3ccccc32)c2ccccc21	1.46
O=c1c2ccc(Cl)c3c(Cl)ccc(c32)c2nc3ccccc3n12	-2.06
CC1(C)Nc2ccccc2-c2c1ssc2=S	4.78 (active)
CC(=O)Nc1sc2c(c1C(N)=O)CCCCC2	1.05
O=C1CCCN1c1ccc(S(=O)(=O)Nc2ccc3oc4c(c3c2)CCCC4)cc1	1.03
